ELG1 repair inh = ELG1-dependent DNA repair inhibition; HEK293T ELG1-luciferase reporter, luminescence, 16 h; DNA damage induced by 5-fluorouridine; Potency, µM (series often up to 46.1 µM), for inactives: at the top dose activity change, negative = inhibition, usual class: inhibitors; 330,000 compounds, 2.3% hits; AID 504467; note: nearly all actives have a fitted effect of over 55% in size
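In this reporter screen, reduction of luminescence relative to DMSO vehicle indicated activity. Compounds and 5-fluorouridine were added together to 2,000 cells per well, incubated for 16 hr at 37 °C, then developed with ONE-Glo.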
DT40 TDP1 no CPT = qHTS for Inhibitors of human tyrosyl-DNA phosphodiesterase 1 (TDP1): qHTS in cells in absence of CPT; DT40 Tdp1-/- hTDP1 cells, no CPT, ATP luminescence, 48 h; Potency, µM (titrated, usually from 46.2 µM), for inactives: at the top dose activity change, negative = growth inhibition, most hits filed as inhibitors; 420,000 compounds, 15% hits; note: nearly all actives have a fitted effect of over 55% in size
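Seeded 400 DT40-hTDP1 cells/well (vehicle DMSO, no 20 nM CPT); pinned compounds; ≥48 hr at 37 °C; CellTiter-Glo luminescence as viability measure.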
DT40 TDP1 CPT = DT40-hTDP1 cell growth loss with CPT. Potency, µM (top dose mostly 46.2 µM), inactives show at the top dose activity change, negative = growth inhibition, most hits filed as inhibitors. AID 686979. chicken DT40 Tdp1-/-;hTDP1 cells + 20 nM CPT, ATP luminescence, 48 h. 420,000 compounds, 12% hits; note: nearly all actives have a fitted effect of over 55% in size
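Chicken DT40 Tdp1-/- cells complemented with human TDP1, 400 cells/well, exposed to compounds plus 20 nM camptothecin for at least 48 h at 37 C; viability read as ATP content by CellTiter-Glo luminescence.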
ALOX12 inh = ALOX12 (human) lipoxygenase inhibition; P18054; Potency, µM (series often up to 108 µM), for inactives: at the highest dose activity change, negative = inhibition, hits mostly inhibitors; 580,000 compounds, 1.1% hits; purified 12hLO, xylenol orange hydroperoxide absorbance
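Purified human 12hLO at 150 nM in 25 mM Hepes, 0.01% Triton X-100, pH 7.0, preincubated 15 min at room temperature with compound. Reaction started with 40 uM arachidonic acid, 30 min at room temperature. Hydroperoxide measured by Fe-xylenol orange, 573/405 nm absorbance ratio.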
VP16 counter = counter-screen for ROR gamma inhibitors: Gal4-VP16 reporter | Drosophila S2 Gal4-VP16 UAS-luciferase, luminescence, 20 h | 310,000 compounds, 3.5% hits | Potency, µM (titrated, usually from 53.6 µM), for inactives: top-dose activity, negative = inhibition, hits mostly inhibitors | AID 2546;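 note: Gal4-VP16 expression switched on by copper sulfate through the metallothionein promoter; nearly all actives have a fitted effect of over 50% in size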
RORg inh = blocks mouse ROR gamma transcriptional activity; Potency, µM (highest dose often 53.6 µM), for inactives: top-dose activity change, negative = inhibition, usual class: inhibitors; AID 2551; 310,000 compounds, 5.4% hits; Drosophila S2 Gal4-RORgamma UAS-luciferase reporter, 20 h; P51450; note: nearly all actives have a fitted effect of over 60% in size
Target sequence (P51450 whole entry, looked up, the tested form may be a part): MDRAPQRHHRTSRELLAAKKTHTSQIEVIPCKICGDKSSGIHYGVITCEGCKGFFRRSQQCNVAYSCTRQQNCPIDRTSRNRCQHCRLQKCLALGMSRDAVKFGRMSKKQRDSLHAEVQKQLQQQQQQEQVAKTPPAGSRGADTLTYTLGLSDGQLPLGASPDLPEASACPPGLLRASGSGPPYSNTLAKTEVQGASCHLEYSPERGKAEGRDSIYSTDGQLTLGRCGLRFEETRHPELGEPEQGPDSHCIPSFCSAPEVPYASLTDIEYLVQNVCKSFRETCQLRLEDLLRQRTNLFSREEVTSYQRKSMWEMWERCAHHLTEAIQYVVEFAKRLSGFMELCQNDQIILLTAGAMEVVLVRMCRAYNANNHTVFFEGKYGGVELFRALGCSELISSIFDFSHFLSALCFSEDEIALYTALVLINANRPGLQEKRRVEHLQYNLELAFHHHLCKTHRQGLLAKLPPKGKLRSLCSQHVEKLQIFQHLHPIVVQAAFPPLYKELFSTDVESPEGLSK
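Luminescence from a UAS-regulated Photinus luciferase reporter in stably transfected Drosophila Schneider cells is measured; decreased signal marks ROR gamma inhibition. Fusion expression is induced by 700 uM copper sulfate for 20 hr.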
* = called active by the depositor; u = inconclusive; x = no result given; [ ] = remark or other dose. Only some compounds are listed: those with a hit (about 15% of all), similar ones and a draw of the others. Calls come from the whole dose curve; as a rule, active = well fitted curve in the direction sought with a large enough effect; inconclusive = small, poorly fitted or top-dose-only effect, or another doubt; inactive = no such curve, though single readings can be large; an effect the other way counts as inactive or inconclusive. % is set by controls: 0 for no effect and ±100 for the full control effect; potency is the fitted concentration of half-maximal effect.

SMILES | ELG1 repair inh | DT40 TDP1 no CPT | DT40 TDP1 CPT | ALOX12 inh | VP16 counter | RORg inh
Cc1ccc2oc(C(=O)Nc3cccc(Oc4ccccc4)c3)cc(=O)c2c1 | x | x | x | 5% | x | x
Cc1c(C(=O)N2c3ccccc3Sc3ccccc32)cccc1[N+](=O)[O-] | u | 26µM* | u | 7% | -13% | -1%
CC(C)c1nc2sc3c(=S)nc[nH]c3c2c2c1CCC2 | -1% | 23µM* | u | u | u | 3.2µM*
O=c1cnc2cnc(N3CCNCC3)nc2n1Cc1ccc(F)cc1 | x | -5% | 1% | u | -5% | -6%
O=C(CCNC(=O)Cn1ccc2ccccc2c1=O)NCCN1CCN(c2cccc(Cl)c2)CC1 | u | u | -27% | -1% | -8% | u
COc1ccc2cc(C(=O)N3CCN(S(=O)(=O)c4ccccc4)CC3)c(C)nc2c1 | x | x | x | -1% | x | x
COC1C=CO[C@@]2(C)Oc3c(C)c(O)c4c(O)c(c5c(nc6cc(C)ccn65)c4c3C2=O)NC(=O)/C(C)=C\C=CC(C)C(O)[C@@H](C)C(O)C(C)[C@@H](OC(C)=O)C1C (some centres undefined) | x | x | x | x | -6% | -5%
Cc1ccc(-c2cc(C(=O)NC3=NCCS3)c3ccccc3n2)s1 | x | x | x | 1% | x | x
CCOC(=O)C1(CCOc2ccccc2)CCN(Cc2ccc3nonc3c2)CC1 | -28% | 21µM* | u | 8% | -13% | 24%
N#Cc1sc2nc(-c3ccccc3)cc(-c3ccco3)c2c1N | 12% | u | 18µM* | u | -8% | -43%
CCOc1cccc(-c2nnc(CCC(=O)NCCc3ccccc3)c(=O)[nH]2)c1 | x | x | x | 65% | x | x
O=C(/C=C/c1ccc(N2CCCCC2)c([N+](=O)[O-])c1)c1ccc(S(=O)(=O)N2CCCC2)cc1 | u | 9.2µM* | 9.2µM* | -3% | -8% | 1%
CC1(C)CC(=O)C2=C(C1)N(c1cccc(C(F)(F)F)c1)C(=O)CC2c1cccs1 (centres undefined) | x | x | x | 30% | x | x
COc1ccc(/C=C/C(=O)OCC(=O)c2cccs2)cc1 | x | x | x | 17% | x | x
CS(=O)(=O)c1cnc2c(S(=O)(=O)c3ccccc3)cnn2c1N | 2% | -3% | 7% | -21% | 8% | 14%
O=C(NCCc1ccccc1)C(=O)NCC1OCCN1S(=O)(=O)c1ccc(Br)cc1 (centres undefined) | -4% | 16µM* | u | 3% | -9% | 33%
COc1ccc(CNC(=O)c2cnn(-c3ccc(C)cc3)c2C2CCN(C(=O)OC(C)(C)C)CC2)cc1 | x | 21µM* | 9.2µM* | -27% | x | x
Cc1cccc(NC(=S)NNC(=O)c2cc3c(s2)CCC(C)C3)c1C (centres undefined) | -6% | -2% | -26% | u | u | 18µM*
COc1ccc(C2=NO[C@H]3C[C@](C(=O)NC(C)C)(S(=O)(=O)c4ccccc4)C[C@@H]23)cc1 | -7% | -17% | 5% | x | 7% | 1%
O=C(C1CCC1)N1CC[C@H]2COC(=O)N2c2ccccc2C1 | x | x | x | 58%[176 µM] | x | x
CCN(CC)c1ncccc1CNC(=O)COC | x | x | x | 10% | x | x
CC(C)(C)c1ccccc1NC(=S)NC1CCCCC1 | -17% | 18µM* | u | 40µM* | 6.3µM* | 1.8µM*
CC(C(=O)N1CCc2ccccc21)N1CCc2ccccc2C1 (centres undefined) | u | u | u | 0% | 6% | -8%
CC(C)CC(=O)Nc1ccc2oc(-c3cccc(Cl)c3)nc2c1 | x | x | x | -14% | x | x
COc1ccc(C(c2c(C)[nH]n(C(N)=S)c2=O)C(C#N)C#N)cc1 (centres undefined) | u | u | 23µM* | u | 4.5µM* | 4.5µM*
Cc1noc(C)c1C(=O)NC1CCCc2c1[nH]c1ccccc21 (centres undefined) | x | x | x | -35% | x | x
CC1(C(=O)Nc2ccc3c(c2)OCCO3)CCN1Cc1csc2ccccc12 (centres undefined) | x | u | u | -29% | x | x
CCc1ccccc1NC(=S)NCCSc1ccc(Cl)cc1 | u | u | u | 50µM* | 7.1µM* | 1.1µM*
O=C(Nc1ccc(F)cc1)N1CCN(c2ncccn2)CC1 | 15% | u | 1% | 5% | -15% | 15%
O=C(CCc1ccccc1)NCCc1c[nH]c2ccccc12 | x | x | x | 8% | x | x

From PubChem BioAssay
